Reference: PubChem BioAssay (NCI)
Compounds without any hit were thinned out: in the full panel of roughly 83,000, 20% have a hit.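 Treatment: one concentration, 48 hours, 96-well format. Scoring: percent growth, with anything below 10 considered active.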 Unmarked numbers belong to inactive results. Calls of active or inactive are those of the source.

What was measured:
Test in all cases: NCI-60 one-dose screen, 48 h (100 = growth as untreated, 0 = no growth, -100 = all killed)
Conditions in all cases: 10 µM
NCI-H23 lung = tested on: NCI-H23 lung
NCI-H226 lung = tested on: NCI-H226 lung
NCI-H322M lung = tested on: NCI-H322M lung
HOP-62 NSCLC = tested on: HOP-62 NSCLC
NCI-H460 lung = tested on: NCI-H460 lung
NCI-H522 lung = tested on: NCI-H522 lung
A549/ATCC NSCLC = tested on: A549/ATCC NSCLC
786-0 renal = tested on: 786-0 renal
COLO 205 colon = tested on: COLO 205 colon
DU-145 prostate = tested on: DU-145 prostate
K-562 leukemia = tested on: K-562 leukemia
MALME-3M melanoma = tested on: MALME-3M melanoma
MDA-MB-231 breast = tested on: MDA-MB-231 breast
RXF 393 renal = tested on: RXF 393 renal
SF-268 CNS = tested on: SF-268 CNS
SF-295 CNS = tested on: SF-295 CNS
SF-539 CNS = tested on: SF-539 CNS
UACC-257 melanoma = tested on: UACC-257 melanoma
M14 melanoma = tested on: M14 melanoma
HCT-15 colon = tested on: HCT-15 colon

SMILES | growth (NCI-H23 lung) | growth (NCI-H226 lung) [%] | growth (NCI-H322M lung) | growth (HOP-62 NSCLC) [%] | growth (NCI-H460 lung) | growth (NCI-H522 lung) | growth (A549/ATCC NSCLC) | growth (786-0 renal) | growth (COLO 205 colon) | growth (DU-145 prostate) | growth (K-562 leukemia) | growth (MALME-3M melanoma) | growth (MDA-MB-231 breast) | growth (RXF 393 renal) | growth (SF-268 CNS) | growth (SF-295 CNS) | growth (SF-539 CNS) | growth (UACC-257 melanoma) | growth (M14 melanoma) | growth (HCT-15 colon)
COc1ccccc1CNCCCN1C(=O)c2ccc3c4c(ccc(c24)C1=O)C(=O)N(CCCN)C3=O | -34.7% (active) | 47.3 | -30.7% (active) | 18.7 | -50.8% (active) | -79.1% (active) | -28% (active) | 4.32% (active) | -87.5% (active) | -95.6% (active) | -22.7% (active) | -94.1% (active) | 3.16% (active) | -56% (active) | -22.1% (active) | -2.42% (active) | -87.3% (active) | -91.9% (active) | -62% (active) | -30.8% (active)
c1ccc(CO[C@H]2CO[C@H]3[C@@H]2OC[C@H]3OCc2ccccc2)cc1 | 107% | 101 | 101% | 97.7 | 110% | 100% | 111% | 104% | 100% | 119% | 106% | 144% | 112% | 119% | 102% | 95.3% | 110% | 108% | 104% | 99.1%
COc1ccc(/C=C/C(C)=N/OCC(=O)O)cc1 | 103% | 99.6 | 106% | 105 | 108% | 92.8% | 102% | 98.1% | 98.9% | 104% | 99.9% | 96.7% | 120% | 101% | 107% | 100% | 101% | 112% | 100% | 102%
COC(=O)[C@@H]1[C@H](O)[C@H](C)[C@H](O)[C@@](C)(O)/C=C\C=C(C)C(=O)Nc2c(C)c(OC(C)=O)c3c(c2O)C(=O)C(C)=C2OCOC(=C23)C(C)=C[C@@](C)(O)[C@H](O)[C@@H](C)[C@H]1OC(C)=O | 101% | 109 | 125% | 111 | 127% | 105% | 110% | 95.2% | 112% | 85.5% | 89% | 101% | 98.8% | 104% | 113% | 98% | 100% | 107% | 122% | 74.7%
O=C(N/N=C\c1cc(Cl)ccc1[N+](=O)[O-])c1ccco1 | 98.2% | 105 | 126% | 110 | 101% | 97.2% | 90.7% | 95.6% | 139% | 108% | 102% | 125% | 95% | 115% | 99.3% | 108% | 92.4% | 95% | 108% | 97%
O=C1c2ccc3c4c(ccc(c24)C(=O)N1CCNCc1ccccc1)C(=O)N(CCNCc1ccccc1)C3=O | -49.4% (active) | 115 | -43% (active) | 95.6 | -26.7% (active) | -51.2% (active) | 12.8% | 52.4% | 24.1% | 20.7% | 1.04% (active) | -68.4% (active) | 39.9% | 90.5% | 7.12% (active) | -28.2% (active) | -54.2% (active) | 95.8% | -62.3% (active) | -25.9% (active)
COc1ccc(Cl)cc1C(=O)Nc1nc2ccc(Cl)cc2s1 | 90.5% | 89.2 | 85.6% | 89.4 | 93.7% | 99.4% | 76.7% | 75.8% | 82.8% | 94.9% | 86.8% | 83.3% | 70.9% | 95% | 83.2% | 170% | 86.4% | 102% | 95.1% | 86.5%
C#Cc1ccc(-n2c(/C=C/c3ccc(O)c(OC)c3)nc3ncccc3c2=O)cc1 | 102% | 93.9 | 98.2% | 95.3 | 103% | 79% | 90.3% | 105% | 109% | 111% | 80% | 95% | 98.5% | 100% | 95% | 104% | 97.2% | 87.8% | 101% | 90.5%
CC(=O)OCc1cc(-c2nc3ccccc3[nH]c2=O)nn1-c1ccc(Cl)cc1 | 91.5% | 93 | 107% | 94.9 | 104% | -30.6% (active) | 52% | 96.4% | 126% | 110% | 93.4% | 108% | 98.1% | 102% | 109% | 96.5% | 90.2% | 14.8% | 97.2% | 88%
O=c1[nH]c(-c2ccc(Cl)cc2)nc2sc3c(c12)CCCC3 | 86.1% | 78.1 | 114% | 55.7 | 52.2% | 82.4% | 95.8% | 95.7% | 109% | 63.9% | 69.5% | 108% | 97.8% | 89.1% | 50.7% | 32.9% | 72.1% | 103% | 68.2% | 81.1%
O=C(Nc1cccc(-n2cc(-c3ccncc3)c(-c3ccc(O)c(Cl)c3)n2)c1)c1cccc(C(F)(F)F)c1 | 41.9% | 68 | 47% | 47.2 | 17.2% | 28.2% | 16.1% | 21.4% | 98.8% | 51.1% | 19.3% | 24.6% | -58.9% (active) | -12.4% (active) | 51.7% | 7.62% (active) | 27.4% | 33.3% | 28.4% | 23.8%
O=C(N/N=C/c1ccccc1)C(Oc1ccccc1)c1ccccc1 (stereo not given) | 89.1% | 97.5 | 94.2% | 95 | 94.5% | 65.5% | 111% | 107% | 109% | 107% | 79% | 71.8% | 102% | 100% | 97.1% | 93.7% | 93.7% | 96.7% | 95.6% | 91.9%
COc1cc2cc3c(nc2cc1OC)CCN3Cc1ccc(NC(=O)Nc2ccc(F)cc2F)cc1 | 71.5% | 79.4 | 84.8% | 105 | 97.6% | 63% | 69.4% | 70.4% | 90.9% | 91.2% | 61.5% | 93.2% | 89% | 88.6% | 94.9% | 76.9% | 97.8% | 77.3% | 81.8% | 78.8%
